# The full list was thinned out, with hits kept by preference.
# Sa helicase inh = blocks Staphylococcus aureus DNA helicase; purified S. aureus helicase, fluorescence unwinding assay; inhibition, % (no concentration beside the values); 120,000 compounds, 0.05% hits; in the data active = inhibition above about 25%, passing the limit was not always enough;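 also: 0% = mean of negative control wells and 100% = mean of positive control wells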
# Sa growth inh = blocks Staphylococcus aureus growth. S. aureus RN4220 growth, OD600, 20 h, 42 °C; stronger effect = lower value. relative growth, % (no concentration beside the values). 170,000 compounds, 0.53% hits. AID 720641;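 active = relative growth at most 50% at the other temperature and 20+ points below 30 °C, or under 10% at both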
# Numbers without * were called inactive; . = no result given.
SMILES,Sa helicase inh,Sa growth inh
Cc1c2oc3c(C)ccc(C(=O)OC(C)C4NC(=O)C(C(C)C)N(C)C(=O)CN(C)C(=O)C5CCCN5C(=O)C(C(C)C)NC4=O)c3nc-2c(C(=O)OC(C)C2NC(=O)C(C(C)C)N(C)C(=O)CN(C)C(=O)C3CCCN3C(=O)C(C(C)C)NC2=O)c(N)c1=O (stereo not given),.,-0.6*
CC[n+]1c(C)sc2ccccc21,16.0,45.8
CC[C@H]1OC(=O)[C@H](C)[C@@H](O[C@H]2C[C@@](C)(OC)[C@@H](O)[C@H](C)O2)[C@H](C)[C@@H](O[C@@H]2O[C@H](C)C[C@H](N(C)C)[C@H]2O)[C@](C)(O)C[C@@H](C)/C(=N/OCOCCOC)[C@H](C)[C@@H](O)[C@]1(C)O,.,-0.5*
CC(C)CC(=O)Nc1c[nH]c(=O)[nH]c1=O,1.0,104.0
CCCCC(=O)OC1=C(C(=O)c2ccccc2)N(CCC)S(=O)(=O)c2ccccc21,.,4.0*
O=C(/C=C/c1ccco1)N1CCCSC1=Nc1ccccc1,-4.0,112.2
COc1ccc(-c2nnc(NC(=O)c3ccc(S(=O)(=O)N4CCCCC4)cc3)o2)cc1,1.0,19.9
O=S(=O)(c1ccc(Cl)cc1)N1CCc2ccccc21,-80.0,0.3*
Cc1occc1C(=O)N=Nc1cc(C(C)(C)C)c(O)c(C(C)(C)C)c1,7.0,1.4*
CCN1C=C/C(=C\c2cc[n+](CC)c3ccccc23)c2ccccc21,82.0*,5.5*
COC(=O)CC1C(=O)NCCN1c1ncnc2sccc12 (stereo not given),-15.0,92.2
COC(=O)c1ccc2[nH]c3c(c2c1)CCCC3,10.0,82.8
O=S(=O)(c1ccc(F)cc1)N1CCc2ccccc21,-17.0,.
O/N=C/c1ccco1,12.0,110.2
CCOC(=O)/C(C#N)=C1\C(=O)Nc2ccccc21,0.0,103.6
COc1ccc(-c2cc(C(F)(F)F)nc(NCc3ccccc3)n2)cc1,.,98.4
Cc1oc2c(c1C(=O)NCc1ccccn1)C(=O)c1ccccc1C2=O,4.0,0.6*
CCn1c(O)c(N=NS(=O)(=O)c2ccc(C)cc2)c2cc(Cl)ccc21,13.0,0.8*
CCOc1ccc(CNC(=O)c2ccc(CS(=O)Cc3ccc(Cl)cc3)o2)cc1 (stereo not given),.,111
Oc1ccc(N=Cc2ccccc2O)cc1,-4.0,91.7
CC1c2cccc(O)c2CC2=C(O)C3(O)C(O)=C(C(N)=O)C(=O)C(N(C)C)C3C(O)C21 (stereo not given),11.0,10.8
Cc1ccc(Cn2c(-c3cscn3)nc3ccccc32)cc1,15.0,114.8
Cc1cccc(NC(=O)C(C)N2CCN(c3ccccc3O)CC2)c1 (stereo not given),-14.0,110.9
COc1ccc(/C=C2\SC(=O)N(C)C2=O)c2ccccc12,26.0,102.5
CC(C)(C)c1ccc(OCCCn2ccnc2)cc1,-8.0,2.3*
SMILES,Sa helicase inh,Sa growth inh
COc1cc(C)c(Cc2cnc(N)nc2N)cc1OC,.,-0.2*
Clc1cc2c(c3ncccc13)OCN(CCc1ccccc1)C2,14.0,95.0
CCN(CC)c1nc(N)c2c(N)nc3c(c2c1C#N)C(=O)CN3Cc1ccccc1,-14.0,104.1
O=C(N=Nc1c(O)[nH]c(=O)[nH]c1=O)c1ccccn1,5.0,100.7
O=C(Nc1ccccc1)C(Cc1nnc(-c2ccc(F)cc2)o1)C(=O)c1ccccc1 (stereo not given),-10.0,87.0
Cc1cccc(OC(C)C(=O)Nc2ccc(S(N)(=O)=O)cc2)c1 (stereo not given),-13.0,102.1
Cc1c(Sc2ccc(Cl)cc2)cnn1C(=O)Nc1cccc(C(F)(F)F)c1,.,4.5*
O=C1NC(=O)/C(=C\c2cccc(C(F)(F)F)c2)S1,-31.0,7.3*
Cc1cc(C)cc(NC(=S)NC2CCCCC2)c1,.,78.5
c1ccc(-c2noc(CSc3nnc(Cc4cccs4)n3C3CCCCC3)n2)cc1,8.0,81.5
Clc1ccc(CSc2nnc(Cc3cccs3)n2C2CC2)cc1Cl,2.0,63.0
CCCC(=O)NCc1cn2cccc(C)c2n1,-28.0,118.2
COC1=CC(=O)c2ccccc2C1=O,29.0,1.0*
CCc1cc(=O)oc2c(O)c(O)ccc12,11.0,102.0
C=CCNC(=O)Cn1c(-c2ccc(F)cc2)nc2ccccc21,13.0,121.0
C[n+]1ccc(/C=C/c2ccccc2O)c2ccccc21,50.0*,43.4
Cc1cccc(-c2nnc(C3CCNCC3)o2)c1,-7.0,75.0
O=C(Oc1c(C(=O)c2ccccc2)sc2ccccc12)c1ccco1,6.0,1.7*
FC(F)(F)c1cccc(Nc2nc3nonc3nc2Nc2ccc(Cl)cc2)c1,.,43.0
CCOC(=O)c1ccc(NC(=O)c2nc(S(=O)(=O)Cc3ccccc3)ncc2Cl)cc1,.,99.7
Cc1ccc(C(=O)OCCN2CCCCC2)cc1,6.0,90.5
CN(CC(=O)Nc1ccc(Cl)c(C(F)(F)F)c1)c1ccc(S(=O)(=O)N2CCCCC2)cn1,-10.0,80.2
CCN(CC(=O)NC1CCS(=O)(=O)C1)c1nc(-c2cccnc2)nc2sc3c(c12)CCCC3 (stereo not given),14.0,85.9
NC(=O)c1ccc(-c2cccc(C(F)(F)F)c2)o1,8.0,95.1
Cc1ccc(C)n1-c1ccc(C(=O)OCc2nc3ccsc3c(=O)[nH]2)cc1,1.0,48.1*
SMILES,Sa helicase inh,Sa growth inh
CS(=O)(=O)c1ccc(-c2csc(-c3cccs3)n2)cc1,15.0,96.2
Cn1c(-c2ccccc2)cc(C=Nc2ccccc2)c1O,1.0,4.0*
O=C(NCc1cccnc1)/C(=C\c1ccc(Br)cc1)S(=O)(=O)c1ccccc1,10.0,-1.3*
CC(C)OC(=O)CN1C(=O)C(C)(C)Oc2ccc(C(=O)Nc3ccccc3)cc21,-17.0,84.4
Clc1ccc(-c2cnc3nonc3n2)cc1,15.0,0.0*
Fc1ccc(CN2CCN(c3ncccn3)CC2)cc1F,10.0,81.2
Cc1ccc(C)c(-c2nnc(NC(=O)c3ccc(S(=O)(=O)N4CCc5ccccc54)cc3)o2)c1,21.0,1.9*
O=C(NC1CC1)C1CCN(C(=O)c2cnn(-c3ccccc3)c2-n2cccc2)CC1,-15.0,96.3
CCC(C)N1C(=O)S/C(=C/c2ccc(O)c(Cl)c2)C1=O (stereo not given),-8.0,-0.6*
Cc1nccc(-c2cccc(NN=C(C#N)C#N)c2)n1,20.0,-0.4*
CC1Cc2ccccc2N1C(=O)Nc1c[nH]c2ccccc12 (stereo not given),3.0,15.5
C/C(=N\OC(=O)c1ccc(C(F)(F)F)cc1)c1ccc[nH]1,6.0,-0.3*
CCOC(=O)c1ccc(NC(=O)C2CC(=O)N3CCCN=C3S2)cc1 (stereo not given),4.0,90.6
CCN(CC)c1ccc(C=NNC(=O)Cn2nnc3ccccc32)c(O)c1,25.0,83.7
CN(C)c1ccc(Nc2nc(-c3cccnc3)nc3ccccc23)cc1,12.0,0.2*
O=C1CCCC2=C1C(c1ccc(Br)cc1)C1=C(N2)c2ccccc2C1=O (stereo not given),27.0,90.2
O=C(COC(=O)Cc1coc2ccc3ccccc3c12)Nc1nnc(-c2ccccc2)o1,-9.0,0.1*
COc1ccc(-c2cc(=NCCc3ccccc3)c3cc(C)ccc3o2)cc1,46.0*,14.3
CN(C)S(=O)(=O)c1ccc(=O)n(CC(=O)NCC2COc3ccccc3O2)c1 (stereo not given),-11.0,98.9
CC(N=c1ccccn1C(=O)Nc1ccc(Cl)c(Cl)c1)c1ccco1 (stereo not given),14.0,-0.8*
c1ccc(-c2ccc3c4ccccc4cc-3o2)cc1,.,107.1
FC(F)(F)c1nc(SCc2ccc(Cl)cc2Cl)n[nH]1,.,-0.8*
CCOc1ccc(CN(C)C(=O)CNC(C)c2ccccc2OC)cc1 (stereo not given),-11.0,94.0
CC(N=C1NS(=O)(=O)c2ccccc21)c1ccc(F)cc1 (stereo not given),-7.0,94.2
Nc1nc(=S)nc(C2CCC2)[nH]1,-7.0,87.8
SMILES,Sa helicase inh,Sa growth inh
Cc1ccc2oc(-c3ccccc3)cc(=O)c2c1,.,97.5
O=C(CCN1CCOCC1)c1ccc(O)cc1,.,101.9
CN=Cc1cc(-c2ccccc2)n(C)c1S,9.0,75.0
CC(=O)NCCCCCCNC(C)=O,.,21.4*
Cc1nn(-c2nc3ccccc3[nH]2)c(N)c1-c1ccccc1,-13.0,85.3
O=C(CN1CCC(n2nnc3ccccc32)CC1)Nc1ccccc1Cl,6.0,108.6
CCSc1nc2ccccc2s1,-22.0,85.4

# High-throughput results deposited in PubChem by ICCB-Longwood Screening Facility, Harvard Medical School.
